Screening results: PubChem BioAssay, National Center for Advancing Translational Sciences (NCATS)
SARS PLpro yeast: SARS-CoV PLP inhibition in yeast; S. cerevisiae expressing SARS-CoV PLpro, growth rescue; Potency, µM (doses to about 32.9 µM), usual class: activators; actives 0.19% (n = 330,000); note: nearly all actives have a fitted effect of over 55% in size
NS1 function inh: blocks influenza NS1 protein function; Potency, µM (doses to about 46.1 µM); actives 0.4% (n = 270,000); AID 2326; note: actives are rising curves; nearly all actives have a fitted effect of over 50% in size
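Recovery from NS1-induced slow growth read by OD600 in budding yeast switched to galactose assay medium (pH 6.0, -URA) at 1:100 dilution. Compound 23 nl per well; the matching strain lacking NS1 serves as control.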
Shiga toxin inh: blocks Shiga toxin action in Vero cells; Vero cells, Shiga toxin protein synthesis inhibition reporter; inhibition, % at 38.7 µM; actives 9.2% (n = 290,000); in the data active = inhibition mostly above about 28%, no sharp cut-off; inactive = mostly below about 43%
Pf growth 96h: P. falciparum growth inhibition at 96 hours | P. falciparum luciferase reporter growth, 96 h | actives 6.9% (n = 320,000) | AID 504834 | Potency, µM (top dose mostly 28.7 µM), hits mostly inhibitors; active = well fitted inhibition curve with a large enough effect; inconclusive = small, poorly fitted or top-dose-only effect, or another doubt; inactive = no such curve, though single readings can be large or run the other way
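Delayed-death screen, second-generation endpoint: infected erythrocytes, 2% hematocrit, 0.05% parasitemia final; 96 hours at 37 C, 5% CO2; luciferase detection reagent; luminescence decrease equals reduced growth.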
Cycloheximide cs: affects cycloheximide protein synthesis inhibition readout, counter-screen; AID 2314; cell reporter, cycloheximide protein synthesis inhibition counterscreen; actives 12% (n = 300,000); max response, %; in the data active = max response mostly above about 13%, no sharp cut-off; inactive = mostly below about 14%; note: read at 38.3 µM for the half of the compounds with a filed dose
Pf growth 48h: P. falciparum growth inhibition at 48 hours (one generation). P. falciparum luciferase growth in erythrocytes, 48 h. Potency, µM (doses to about 28.7 µM), usual class: inhibitors. actives 5.9% (n = 310,000). AID 504832; active = well fitted inhibition curve with a large enough effect; inconclusive = small, poorly fitted or top-dose-only effect, or another doubt; inactive = no such curve, though single readings can be large or run the other way
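Firefly luciferase activity from engineered P. falciparum reports growth; inhibitors lower the luminescent signal. Cultures contained 2% hematocrit erythrocytes at 0.1% final parasitemia.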
Hits are given with their value; [ ] = remark or other dose. Most compounds without a hit are left out; they make up all but 21% or so of the library. Unless noted, calls come from the whole dose curve.

What do the screens show for `Cc1ccc(C(=O)Nc2nc(-c3ccccn3)cs2)cc1S(=O)(=O)N1CCOCC1`?
SARS PLpro yeast: inactive; Pf growth 96h: 0.47µM; Pf growth 48h: 1.7µM

Results for O=C(c1cc2ccccc2oc1=O)N(Cc1ccccc1)CC1CCCO1 (stereo not drawn) ?
SARS PLpro yeast: inactive; NS1 function inh: inactive; Shiga toxin inh: inactive; Pf growth 96h: inconclusive; Cycloheximide cs: inactive; Pf growth 48h: inconclusive

Results for CS(=O)(=O)N1CCN(c2ccccc2NC(=O)C(c2ccccc2)c2ccccc2)CC1 ?
SARS PLpro yeast: inactive; NS1 function inh: inactive; Shiga toxin inh: inactive; Cycloheximide cs: inactive; Pf growth 48h: 10µM

How did O=c1[nH]c2cc3c(cc2cc1CN(Cc1ccco1)C(=S)NCC1CCCO1)OCCO3 (stereo not drawn) do in these assays?
SARS PLpro yeast: inactive; NS1 function inh: inactive; Shiga toxin inh: inactive; Pf growth 96h: inconclusive; Cycloheximide cs: inactive; Pf growth 48h: inactive

What do the screens show for `O=C1C[C@@H]2c3c(cccc3CN1Cc1ccc(F)cc1)C[C@@H](O)[C@H]2O`?
SARS PLpro yeast: inactive; Pf growth 96h: inactive; Pf growth 48h: inactive

How did CN1C(=O)C(C)(C)c2cc(S(=O)(=O)N3CCCC(C(=O)NCc4ccc(F)cc4)C3)ccc21 (stereo not drawn) do in these assays?
SARS PLpro yeast: inactive; NS1 function inh: inactive; Shiga toxin inh: inactive; Pf growth 96h: 10.4µM; Cycloheximide cs: inactive; Pf growth 48h: inconclusive

Results for Cc1ccc(C(=O)N/N=C\c2cccnc2)s1 ?
SARS PLpro yeast: inactive; NS1 function inh: inactive; Shiga toxin inh: 55; Pf growth 96h: inactive; Cycloheximide cs: 30; Pf growth 48h: inactive

Results for CCCNC(=O)Nc1ccc(C(F)(F)F)cc1 ?
SARS PLpro yeast: inactive; NS1 function inh: inactive; Shiga toxin inh: 43; Pf growth 96h: inconclusive; Cycloheximide cs: 18; Pf growth 48h: inactive

How did O=C(c1cc(-c2ccc(Cl)c(Cl)c2)on1)N1CCCCCC1 do in these assays?
SARS PLpro yeast: inactive; NS1 function inh: inactive; Shiga toxin inh: 36.1; Pf growth 96h: inactive; Cycloheximide cs: 20.2; Pf growth 48h: inactive

What do the screens show for `Cc1c(C(=O)O)oc2c1/C(=N\O)CC(C)(C)C2`?
SARS PLpro yeast: inactive; NS1 function inh: inactive; Shiga toxin inh: inactive; Pf growth 96h: inactive; Cycloheximide cs: inactive; Pf growth 48h: inactive

How did CCOc1ccc(Nc2cc(Nc3ccccc3OCC)nc(C=C(C#N)C#N)n2)cc1 do in these assays?
SARS PLpro yeast: inactive; NS1 function inh: inactive; Shiga toxin inh: inactive; Pf growth 96h: inactive; Cycloheximide cs: inactive; Pf growth 48h: inactive

What do the screens show for `Brc1cc(Br)cc(CN2CCSCC2)c1`?
SARS PLpro yeast: inactive; NS1 function inh: inactive; Shiga toxin inh: inactive; Pf growth 96h: inconclusive; Cycloheximide cs: inactive; Pf growth 48h: inactive

How did CCOc1ccccc1NS(=O)(=O)c1cn(C)nc1C do in these assays?
SARS PLpro yeast: inactive; NS1 function inh: inactive; Shiga toxin inh: inactive; Pf growth 96h: inactive; Cycloheximide cs: inactive; Pf growth 48h: inactive[5.75 µM]

How did COc1ccc(Nc2cc(C)nc3ncnn23)cc1Cl do in these assays?
SARS PLpro yeast: inactive; NS1 function inh: inactive; Shiga toxin inh: inactive; Pf growth 96h: inconclusive; Cycloheximide cs: inactive; Pf growth 48h: inconclusive

What do the screens show for `CCN(CCCNC(=O)C1CCC(=O)N1C(C)C)c1cccc(C)c1` (stereo not drawn)?
SARS PLpro yeast: inactive; NS1 function inh: inactive; Shiga toxin inh: inactive; Pf growth 96h: inactive; Cycloheximide cs: inactive

How did O=C(CCc1nnc(-c2ccccc2)o1)NCC1CCN(C2CCCC2)CC1 do in these assays?
SARS PLpro yeast: inactive; NS1 function inh: inactive; Shiga toxin inh: inactive; Pf growth 96h: inactive; Cycloheximide cs: inactive; Pf growth 48h: inactive

Results for CCOC(=O)C1CCCN(c2c(NCC3CCCO3)c(=O)c2=O)C1 (stereo not drawn) ?
SARS PLpro yeast: inactive; NS1 function inh: inactive; Shiga toxin inh: inactive; Pf growth 96h: inactive; Cycloheximide cs: inactive

Results for CCOCN(C(=O)Cn1c(CO)nc2ccccc21)c1c(C)cccc1CC ?
SARS PLpro yeast: inactive; NS1 function inh: inactive; Shiga toxin inh: inactive; Pf growth 96h: 10.4µM; Cycloheximide cs: inactive; Pf growth 48h: inactive

How did COC(=O)Cc1ccc(NC(=S)N2CCCC(CO)C2)cc1 (stereo not drawn) do in these assays?
SARS PLpro yeast: inactive; NS1 function inh: inactive; Shiga toxin inh: inactive; Pf growth 96h: inactive; Cycloheximide cs: inactive; Pf growth 48h: 15µM

How did CN1CCC(=O)N([C@H](CSc2ccccc2)Cc2ccccc2)CC1 do in these assays?
SARS PLpro yeast: inactive; NS1 function inh: inactive; Shiga toxin inh: inactive; Pf growth 96h: inconclusive; Cycloheximide cs: inactive; Pf growth 48h: inactive

How did CN(C)/C=C1/C(=O)N(c2ccc([N+](=O)[O-])cc2)N=C1c1ccccc1 do in these assays?
SARS PLpro yeast: inactive; NS1 function inh: inactive; Shiga toxin inh: 83; Pf growth 96h: inactive; Cycloheximide cs: 34; Pf growth 48h: inactive

What do the screens show for `CCOc1cc(/C=C2\SC(=S)N(NS(=O)(=O)c3ccccc3)C2=O)ccc1O`?
SARS PLpro yeast: inactive; NS1 function inh: inactive; Shiga toxin inh: inactive; Pf growth 96h: inactive; Cycloheximide cs: inactive; Pf growth 48h: inactive

What do the screens show for `O=C(/C=C/c1ccco1)c1ccc(O)cc1`?
SARS PLpro yeast: inactive; NS1 function inh: inactive; Shiga toxin inh: inactive; Pf growth 96h: inactive; Cycloheximide cs: 38; Pf growth 48h: inactive

Results for COc1cc(C(=O)Nc2nc(-c3cccs3)cs2)cc(OC)c1OC ?
SARS PLpro yeast: inactive; NS1 function inh: inactive; Shiga toxin inh: inactive; Pf growth 96h: inactive[5.75 µM]; Cycloheximide cs: inactive; Pf growth 48h: 12µM

What do the screens show for `C/C1=C/C(=O)O[C@@H]2C[C@@H](CC[C@H](C)/C=C\CC1)O[C@@](O)(C1CSC(=O)N1)C2` (stereo partly drawn)?
Shiga toxin inh: inactive; Cycloheximide cs: inactive

Results for CCC1Oc2ccccc2N(CC(=O)NC2CCCCC2)C1=O (stereo not drawn) ?
SARS PLpro yeast: inactive; NS1 function inh: inactive; Shiga toxin inh: inactive; Pf growth 96h: inactive; Cycloheximide cs: inactive; Pf growth 48h: inactive

How did CCOC(CCn1ccc(O)c(Cc2ccc(Cl)cc2)c1=O)OCC do in these assays?
SARS PLpro yeast: inactive; NS1 function inh: inactive; Shiga toxin inh: inactive; Pf growth 96h: inactive; Cycloheximide cs: inactive; Pf growth 48h: inconclusive

Results for O=C(NCc1ccc2c(c1)OCO2)c1n[nH]c(=O)c2ccccc12 ?
SARS PLpro yeast: inactive; Shiga toxin inh: inactive; Pf growth 96h: inactive; Cycloheximide cs: inactive; Pf growth 48h: inactive

What do the screens show for `Cc1ccc(C)c(NC(=S)NCc2ccc3[nH]c4c(c3c2)CCCC4)c1`?
SARS PLpro yeast: inactive; NS1 function inh: inactive; Shiga toxin inh: inactive; Pf growth 96h: 13µM; Cycloheximide cs: inactive; Pf growth 48h: 13µM

Results for CC(C)(C)c1cc(C(=O)N/N=C/c2ccccn2)n[nH]1 ?
SARS PLpro yeast: inactive; NS1 function inh: inactive; Shiga toxin inh: 53; Pf growth 96h: inactive; Cycloheximide cs: 21; Pf growth 48h: inactive

What do the screens show for `CN(C)c1ccc(/C=N/NC(=O)C(=O)N2CCCCCC2)cc1`?
SARS PLpro yeast: inactive; NS1 function inh: inactive; Shiga toxin inh: inactive; Pf growth 96h: inconclusive; Cycloheximide cs: 26; Pf growth 48h: inactive

Results for Nc1c(C(=O)N2CCCC2)sc2nc3c(cc12)CCCCCC3 ?
SARS PLpro yeast: inactive; Shiga toxin inh: 102.8; Pf growth 96h: inactive; Cycloheximide cs: 44.0; Pf growth 48h: inactive

What do the screens show for `Cc1ccc(S(=O)(=O)N[C@H](C(=O)OCC(=O)N2N=C(c3ccc(Cl)cc3)CC2c2ccco2)C(C)C)cc1` (stereo partly drawn)?
SARS PLpro yeast: inactive; NS1 function inh: inactive; Shiga toxin inh: inactive; Pf growth 96h: inconclusive; Cycloheximide cs: inactive; Pf growth 48h: 10µM
